Only some compounds are listed: those with a hit (about 19% of all), similar ones and a draw of the others.
ASM inhibitor: inhibitors of human secretory acid sphingomyelinase; Potency, µM (doses to about 57.5 µM), most hits filed as inhibitors; placental ASM, HMU-PC fluorogenic substrate, 60 min; AID 504937; actives 0.006% (n = 340,000)
Target sequence (P17405 47-631 limits assumed): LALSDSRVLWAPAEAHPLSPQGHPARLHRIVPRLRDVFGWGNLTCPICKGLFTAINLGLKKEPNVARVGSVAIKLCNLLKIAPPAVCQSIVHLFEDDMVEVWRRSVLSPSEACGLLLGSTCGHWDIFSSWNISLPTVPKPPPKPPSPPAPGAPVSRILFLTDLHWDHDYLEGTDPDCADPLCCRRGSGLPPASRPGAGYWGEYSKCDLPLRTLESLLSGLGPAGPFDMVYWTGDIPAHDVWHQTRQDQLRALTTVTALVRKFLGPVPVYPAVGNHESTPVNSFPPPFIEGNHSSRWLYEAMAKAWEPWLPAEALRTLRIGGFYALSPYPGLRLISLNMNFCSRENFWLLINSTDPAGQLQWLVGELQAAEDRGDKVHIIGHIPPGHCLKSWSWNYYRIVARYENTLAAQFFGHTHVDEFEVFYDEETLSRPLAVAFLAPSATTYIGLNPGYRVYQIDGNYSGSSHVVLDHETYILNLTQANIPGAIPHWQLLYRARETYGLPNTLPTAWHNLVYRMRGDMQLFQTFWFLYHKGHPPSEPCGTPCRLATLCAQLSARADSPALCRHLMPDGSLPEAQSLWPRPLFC
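Human placenta-derived ASM preincubated with compound 10 min at room temperature, then reacted with 9 uM (final) fluorogenic HMU-PC substrate for 60 min at 37 C. Stop solution raises pH to 10; fluorescence read at Ex 386/Em 447 nm.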
TDP1 cell CPT: DT40-hTDP1 cell growth loss with CPT | Potency, µM (highest dose often 46.2 µM), most hits filed as inhibitors | actives 12% (n = 420,000) | chicken DT40 Tdp1-/-;hTDP1 cells + 20 nM CPT, ATP luminescence, 48 h; further: nearly all actives have a fitted effect of over 55% in size
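Chicken DT40 Tdp1-/- cells complemented with human TDP1, 400 cells/well, exposed to compounds plus 20 nM camptothecin for at least 48 h at 37 C; viability read as ATP content by CellTiter-Glo luminescence.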
TDP1 cell noCPT: qHTS for Inhibitors of human tyrosyl-DNA phosphodiesterase 1 (TDP1): qHTS in cells in absence of CPT | DT40 Tdp1-/- hTDP1 cells, no CPT, ATP luminescence, 48 h | actives 15% (n = 420,000) | AID 686978, 2013 | Potency, µM (doses to about 46.2 µM), actives largely listed as inhibitors; further: nearly all actives have a fitted effect of over 55% in size
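No-CPT arm: Tdp1-/-;hTDP1 DT40 cells (400/well) plus compounds, incubated ≥48 hr at 37 °C. Readout CellTiter-Glo luminescence.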
HepG2 tox: HepG2 cytotoxicity, counter-screen for TGF-b inhibitors; actives 0.76% (n = 410,000); Potency, µM (highest dose often 46.1 µM), usual class: cytotoxic; HepG2 CAGA-GFP viability, ATP luminescence, 18 h; AID 588856
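CellTiter-Glo luminescence gave cytotoxicity after 18 hours at 37 degrees C. The cells were HepG2 CAGA-GFP in 1% FBS DMEM, stimulated with 500 pg/mL TGF-beta after compound addition. %Activity was normalised to no-cell wells (complete cell-killing) and DMSO (no toxicity), and curves were fitted and classified.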
TGFb SMAD3 inh: inhibitors of TGF-b signaling; actives 1.2% (n = 410,000); Potency, µM (doses to about 46.1 µM), hits mostly inhibitors; HepG2 CAGA-GFP TGF-b/SMAD3 reporter, GFP fluorescence, 18 h; TGF-beta stimulated, 500 pg/mL final; further: nearly all actives have a fitted effect of over 65% in size
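Using HEPG2 CAGA-GFP reporter cells at 1000 cells/well, we pinned test compounds, stimulated with recombinant TGF-beta (500 pg/mL final) and measured total well GFP after 18 h.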
IL-1B inflam inh: blocks inflammasome-driven IL-1 beta release | AID 743279 | activity change, % at 57.5 µM | THP-1 LPS/ATP IL-1B secretion, AlphaLISA, 16 h; hits give low values | actives 4.7% (n = 360,000); in the data active means activity change below about -50%; inconclusive means mostly about -30% to -49%
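Secreted IL-1B measured by AlphaLISA bead assay after 16 h compound exposure of THP-1 cells; compounds (final up to 57.5 uM) added 1 h before LPS (250 ng/mL) and ATP (1.25 mM) stimulation; lower signal means less secretion.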
Large screens that a line does not name were inactive. Unless noted, the call rests on the fitted dose curve; in most records, active means well fitted curve in the direction sought with a large enough effect; inconclusive means small, poorly fitted or top-dose-only effect, or another doubt; inactive means no such curve, though single readings can be large; an effect the other way counts as inactive or inconclusive.

CCc1ccc(S(=O)(=O)c2nnn(-c3cccc(C)c3)c2N)cc1	TDP1 cell CPT 21µM, TDP1 cell noCPT 15µM (no result: ASM inhibitor, IL-1B inflam inh)
O=C(NCc1ccccc1Cl)C1CCN(S(=O)(=O)N2CCCCCC2)CC1	TDP1 cell CPT inconclusive, TDP1 cell noCPT 18µM
CC1CCC/C(=N\NC(=S)Nc2ccccc2)C1 (stereo not drawn)	TDP1 cell CPT 8.2µM, TDP1 cell noCPT 10.3µM
C#C[C@]1(O)CC[C@H]2[C@@H]3CCC4=Cc5oncc5C[C@]4(C)[C@H]3CC[C@@]21C	TDP1 cell CPT inconclusive, TDP1 cell noCPT inconclusive
COc1ccc(CCNC(=O)C2CCN(C(=O)c3ccc(Cl)cc3)CC2)cc1OC	none
CC(C)N(Cc1ccccc1)C(=O)c1ccc2nsnc2c1	TDP1 cell CPT inconclusive, TDP1 cell noCPT 20.6µM
O=c1cc(-c2ccccc2)n2c(SCc3ccc(Br)cc3)nnc2[nH]1	none (no result: ASM inhibitor, IL-1B inflam inh)
CCN(C(=N)N=C(N)N)c1ccccc1	TDP1 cell CPT inconclusive, TDP1 cell noCPT 18µM
O=C(/C=C\c1ccccc1)NC1CC(=O)N(c2ccccc2)C1 (stereo not drawn)	none (no result: ASM inhibitor, IL-1B inflam inh)
CN(CCC1CCOCC1)C(=O)CC1C(=O)NCCN1Cc1c(F)cccc1Cl (stereo not drawn)	none
CC(C)c1ccc(NC(=S)NCCc2c[nH]c3ccccc23)cc1	TDP1 cell CPT inconclusive, TDP1 cell noCPT 26µM, TGFb SMAD3 inh inconclusive, IL-1B inflam inh -53
COc1cc2oc3ccc(C#Cc4ccccn4)cc3c(=O)c2cc1OC	TDP1 cell CPT inconclusive, TDP1 cell noCPT 23µM
Cc1c(/C=N/NC(=O)c2cccs2)c2ccccc2n1Cc1ccccc1Cl	TDP1 cell CPT 16µM, TDP1 cell noCPT 21µM
CCOC(=O)c1sc(NC(=O)CSc2nc(C)cc(-c3ccccc3)n2)c(C#N)c1C	none
Cc1cccc(N2CCN(Cc3cn(C)nc3-c3ccccc3F)CC2)n1	TDP1 cell CPT 1.8µM, TDP1 cell noCPT 2.6µM, TGFb SMAD3 inh inconclusive
COc1ccccc1N(C(=O)c1cncc(Br)c1)c1nc(-c2ccc(C)cc2)cs1	TDP1 cell CPT 21µM, TDP1 cell noCPT 18µM, TGFb SMAD3 inh inconclusive
CN1CCN(NC(=O)c2cc(S(=O)(=O)Nc3ccc(Cl)cc3)ccc2Cl)CC1	none
Cc1ccccc1CC1(C)C(=O)Nc2ccc(S(=O)(=O)NC3CCCCC3)cc21 (stereo not drawn)	TDP1 cell CPT inconclusive, TDP1 cell noCPT 20.6µM, TGFb SMAD3 inh inconclusive (no result: ASM inhibitor)
COc1ccc(N2CCC(CNC(=S)Nc3cc(C)ccc3C)C2)cc1 (stereo not drawn)	TDP1 cell CPT 16µM, TDP1 cell noCPT 16µM, TGFb SMAD3 inh inconclusive
NC(=O)CC(NC(=O)Cc1ccc(Br)cc1)c1ccc(NC2CCCC2)c([N+](=O)[O-])c1 (stereo not drawn)	TDP1 cell CPT inconclusive, TDP1 cell noCPT inconclusive
COc1cc(C(=O)Nc2ccn(C)n2)ccc1OC(F)F	none
O=C(CN(Cc1ccccc1)S(=O)(=O)c1ccc2c(c1)OCCO2)N/N=C/c1ccc(F)cc1	TGFb SMAD3 inh inconclusive, IL-1B inflam inh -56
COc1ccc(-c2c(-c3ccccc3OC)sc3ccccc23)cc1OC	TDP1 cell CPT inconclusive
COc1ccc(C)cc1Nc1n[n+](-c2ccccc2)c(-c2cc([N+](=O)[O-])cc(OC)c2O)s1	TDP1 cell CPT 21µM, TDP1 cell noCPT inconclusive
O=C(c1ccc2c(c1)N(Cc1ccccc1F)C(=O)c1ccccc1S2=O)N1CCN(c2ccccc2)CC1 (stereo not drawn)	TDP1 cell CPT 23µM, TDP1 cell noCPT 16µM (no result: ASM inhibitor, IL-1B inflam inh)
Cc1c(C(=O)N2CCN(C(c3ccccc3)c3ccccc3)CC2)oc2ccccc12	TDP1 cell CPT 16.4µM, TDP1 cell noCPT inconclusive, TGFb SMAD3 inh inconclusive
COCCCn1c(C)nnc1SCC(=O)Nc1cccc(C)c1	none
Cc1ccc(-c2nc(CS(=O)CC(=O)NCCN3CCCCCC3)c(C)o2)cc1 (stereo not drawn)	TDP1 cell noCPT inconclusive, TGFb SMAD3 inh 13µM
Cc1ccc(NC(=O)COc2cccnc2[N+](=O)[O-])cc1S(=O)(=O)N1CCCCC1	TDP1 cell CPT 13µM, TDP1 cell noCPT 21µM, TGFb SMAD3 inh inconclusive
COc1ccc(CNC(=O)C2CCN(S(=O)(=O)c3cccc(-c4noc(C)n4)c3)CC2)cc1	TDP1 cell CPT 23µM, TDP1 cell noCPT 9.2µM (no result: ASM inhibitor, IL-1B inflam inh)
N#CC1=C(N)C(C#N)(C#N)C(c2cccnc2)C2CN(C(=O)OCc3ccccc3)CC=C12 (stereo not drawn)	TDP1 cell CPT 16.4µM, TDP1 cell noCPT inconclusive, TGFb SMAD3 inh inconclusive
O=C1CC(c2ccc(Cl)cc2)c2cc3c(cc2N1)OCCO3 (stereo not drawn)	TDP1 cell CPT inconclusive, TDP1 cell noCPT inconclusive (no result: ASM inhibitor, IL-1B inflam inh)

Bioassay records as filed in PubChem.
